Test results from PubChem BioAssay AID504339 (National Center for Advancing Translational Sciences (NCATS), 2011).
About 17,000 (4.4%) of roughly 390,000 compounds were called active. Entries that show only a call come without a potency. Roughly 8% stayed inconclusive and do not appear here. Calls follow the shape of the dose curve; as a rule, active = well fitted inhibition curve with a large enough effect; inconclusive = small, poorly fitted or top-dose-only effect; inactive = no such curve, though single readings can be large or run the other way. For the sample, actives were picked, then their nearest neighbours and some compounds at random.

Target: Lysine-specific demethylase 4A (Homo sapiens) (UniProt O75164)
Assay: qHTS Assay for Inhibitors of JMJD2A-Tudor Domain; also: nearly all actives have a fitted effect of over 50% in size
Conditions: AlphaScreen JMJD2A-Tudor / H3K4me3 peptide binding; series mostly up to 114 µM
Text: JMJD2A is a jumonji-domain-containing lysine demethylase that uses Fe(II) together with 2-OG to effect oxidative demethylation of histones. Methylation is one of many […] modification that affect epigenetic transcription. […] It is proposed that the functions of JmjD2A binding to the histones, is to maintain marks after they are installed and to spread the modifications by […], establishing a self-propagating cycle for rapid methylation over a large area of chromatin. […] Thus, small molecule targeting of the JMJD2A-tudor domain interaction with its target methylhistone mark is expected to enable sophisticated experiments probing the fine regulatory pathways leading to selective demethylation of a given methyllysine locus based on the methylation state of adjacent histone marks. A quantitative high throughput AlphaScreen has been developed to identify small molecule inhibitors based on a protocol published by NCGC and SGC [4].
Although AlphaScreen has significant advantages with its utility in a variety of epigenetic target assays, the primary screening data provided in this deposition should be used with caution due to the prevalence of screening artifacts. The top compound concentration tested was high (>100uM) in this assay, which increases number of actives and potential artifacts. An AlphaScreen counterscreen is highly recommended to be run against any putative actives to eliminate non-specific artifacts. Alternatively, one can use other AlphaScreen assays in PubChem to filter out promiscuous hits.
[1] Lee, J. et al. Distinct binding modes specify the recognition of methylated histone H3K4 and H4K20 by JMJD2A-tudor. Nat Struct Mol Biol. 15(1); 109-11. 2008. PMID: 18084306
[2] Yasgar, et al. Compound Management for Quantitative High-Throughput Screening. JALA. 2008 Apr;13(2):79-89. PMID: 18496600
[3] Inglese, et al. Quantitative high-throughput screening: a titration-based approach that efficiently identifies biological activities in large chemical libraries. Proc Natl Acad Sci. 1;103(31):11473-8. 2006. PMID: 16864780
[4] Quinn et al. A homogeneous method for investigation of methyl-dependent protein-protein interactions in epigenetics. Nucleic Acids Res., 38(2):e11. 2010. PMID: […]
[5] Baell,Holloway. New substructure filters for removal of pan assay interference compounds (PAINS) from screening libraries and for their exclusion in bioassays. J Med Chem. 53(7):2719-40. 2010. PMID: 20131845
NIH Molecular Libraries Probe Production Network [MLPCN]
NIH Chemical Genomics Center [NCGC]
Structural Genomics Consortium (SGC)
To each well of a 1,536w plate, 2ul of JMJD2A-Tudor (final 100nM) and 1ul biotinylated histone peptide methylated at Lys4 [b-H3(1-18)K4me3] (final 50nM) were added in 1x PBS buffer, pH 7.4, containing 0.01% Tween-20, using a nanoliter dispenser. Formation of a protein-peptide complex proceeded at room temperature for 30 min. A Kalypsys pin-tool transferred 23nl of library compound solution in DMSO to each well. Following a 30 min incubation of the protein-peptide complex with compounds at room temperature, a mixture of 40 µg/mL each streptavidin-coated donor and nickel chelate acceptor AlphaScreen beads (final 10 µg/mL) was added in a 1ul dispense for a final volume of 4ul, followed by a brief centrifugation (1000 rpm, 1 min). Plates were incubated protected from the light for 20 min at room temperature. Microplates were then read on an EnVision multilabel plate reader using the 1,536 plate HTS AlphaScreen aperture (excitation time 80 ms, measurement time 240 ms).
Potency is read from the fitted curve at half-maximal effect.

Lysine-specific demethylase 4A (Homo sapiens), sequence (O75164 whole entry, looked up, the tested form may be a part): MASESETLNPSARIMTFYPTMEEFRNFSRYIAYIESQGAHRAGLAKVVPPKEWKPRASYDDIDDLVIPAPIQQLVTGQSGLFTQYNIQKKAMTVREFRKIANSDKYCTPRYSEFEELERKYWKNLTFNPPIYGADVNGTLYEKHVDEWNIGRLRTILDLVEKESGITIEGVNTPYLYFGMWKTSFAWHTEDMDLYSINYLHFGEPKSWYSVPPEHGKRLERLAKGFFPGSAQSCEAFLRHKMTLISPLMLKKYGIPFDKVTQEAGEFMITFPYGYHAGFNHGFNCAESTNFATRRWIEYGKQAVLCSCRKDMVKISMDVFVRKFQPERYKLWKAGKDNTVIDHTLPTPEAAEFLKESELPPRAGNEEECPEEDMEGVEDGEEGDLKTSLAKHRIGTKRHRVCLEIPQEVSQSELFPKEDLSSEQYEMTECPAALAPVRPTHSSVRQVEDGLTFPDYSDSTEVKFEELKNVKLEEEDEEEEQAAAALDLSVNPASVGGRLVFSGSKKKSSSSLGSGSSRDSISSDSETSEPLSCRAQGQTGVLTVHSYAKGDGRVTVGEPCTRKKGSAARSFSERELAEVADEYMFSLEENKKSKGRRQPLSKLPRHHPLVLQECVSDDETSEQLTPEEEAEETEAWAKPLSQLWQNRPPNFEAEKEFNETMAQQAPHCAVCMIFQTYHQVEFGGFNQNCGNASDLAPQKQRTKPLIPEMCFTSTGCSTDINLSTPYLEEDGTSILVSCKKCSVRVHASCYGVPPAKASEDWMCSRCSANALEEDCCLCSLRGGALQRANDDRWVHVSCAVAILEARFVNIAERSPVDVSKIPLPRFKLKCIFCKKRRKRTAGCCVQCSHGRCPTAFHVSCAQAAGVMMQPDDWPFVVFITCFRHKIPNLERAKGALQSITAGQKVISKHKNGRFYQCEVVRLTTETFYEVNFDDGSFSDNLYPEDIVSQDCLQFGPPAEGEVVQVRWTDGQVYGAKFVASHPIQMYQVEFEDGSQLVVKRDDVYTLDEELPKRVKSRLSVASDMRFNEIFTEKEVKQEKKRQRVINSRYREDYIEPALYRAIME

Q: How did the Potency turn out when Cc1nc2ccccn2c1P(=S)(N1CCCCC1)N1CCCCC1 was run?
A: Its Potency is “inactive”.

Q: With Cn1cc(/C=C/c2nc3ccccc3c(=O)n2-c2ccccc2)c2ccccc21 as the compound, how does the Potency read?
A: Its Potency is “inactive”.

Q: COC1C(O)C(C)OC(OC2CCC3(C=O)C(CCC4C3CCC3(C)C(C5=CC(=O)OC5)CCC43O)C2)C1O (stereo not given) was tested. Which Potency did it give?
A: The Potency was “inactive”.

Q: For COC(=O)C1=C(c2ccc(Cl)c(C(F)(F)F)c2)C[C@@H]2CC[C@H]1N2C(=O)NC(C)C, which Potency is on record?
A: Its Potency is “inactive”.

Q: With CC=C(C)C(=O)OC1CCN2CC=C(COC(=O)C(O)(C(C)OC)C(C)(C)O)C12 (stereo not given) as the compound, how does the Potency read?
A: The Potency was “inactive”.

Q: CCOC(=O)CC(SP1(=S)OCC2(CCCCO2)C(C2CCCCO2)O1)C(=O)OCC (stereo not given) was tested. Which Potency did it give?
A: Its Potency is “inactive”.

Q: Which Potency does the source give for CCN1CC2C3CCC(C)(O3)C2C1 (stereo not given) here?
A: Its Potency is “inactive”.

Q: How did the Potency turn out when Clc1cccc(Cl)c1Cl was run?
A: The Potency was “inactive”.

Q: For CCOc1ccc(-c2cc(C)[n+](CCN(CC)CC)c(-c3ccc(OCC)cc3)c2)cc1, which Potency is on record?
A: Its Potency is “inactive”.

Q: For COc1ccccc1OC(=O)c1ccc(C)c(S(=O)(=O)N2CCOCC2)c1, which Potency is on record?
A: The Potency was “inactive”.

Q: O=c1[nH]c(=O)n(-c2ccc(F)cc2)c(O)c1C=NCCN1CCCCC1 was tested. Which Potency did it give?
A: Its Potency is “inactive”.

Q: Which Potency does the source give for CN1CCN(C(=S)SCC(=O)Nc2ccc(Cl)cc2C(=O)c2ccccc2)CC1 here?
A: The Potency was 44.7 µM (active).

Q: Which Potency does the source give for CCN(CC)CCOC(=O)c1cc2cc(COC)ccc2o1 here?
A: The Potency was 56.2 µM (active).

Q: For COc1ccc(N2C(=O)/C(=C/c3ccco3)C(=O)NC2=S)cc1, which Potency is on record?
A: Its Potency is 10 µM (active).

Q: How did the Potency turn out when CC12CCC(O)CC1CCC1C2CCC2(C)C(C(=O)CC(O)C(F)(F)F)CCC12 (stereo not given) was run?
A: The Potency was “inactive”.

Q: C[C@]12CCCCC1=CC(=O)C1C2CC[C@@]2(C)C1C[C@@H](F)[C@@H]2O (stereo not given in full) was tested. Which Potency did it give?
A: The Potency was “inactive”.

Q: How did the Potency turn out when CN(C)P(=S)(Nc1ccccc1)C(Cl)(Cl)Cl (stereo not given) was run?
A: Its Potency is “inactive”.

Q: With O=C(O)C1CSC(c2cccnc2)N1 (stereo not given) as the compound, how does the Potency read?
A: The Potency was 7.94 µM (active).

Q: C[C@]12CCC3C(CC[C@H]4[C@H](O)[C@H](O)CC[C@]34C)C1CC[C@@H]2O (stereo not given in full) was tested. Which Potency did it give?
A: Its Potency is “inactive”.

Q: For CCOc1ccc(CN(CCCl)CCCl)cc1C(=O)OC, which Potency is on record?
A: Its Potency is 25.1 µM (active).

Q: With O=c1[nH]c(=O)n(Cc2ccccc2)c(O)c1/C=N/Nc1c(F)c(F)c(F)c(F)c1F as the compound, how does the Potency read?
A: The Potency was “inactive”.

Q: With CNP1(NC)=Nc2nn(-c3ccccc3)c(N)c2C(c2ccccc2)=N1 as the compound, how does the Potency read?
A: The Potency was “inactive”.

Q: For COc1ccccc1-n1c(O)c(C=NC2CC2)c(=O)[nH]c1=O, which Potency is on record?
A: Its Potency is “inactive”.

Q: Which Potency does the source give for CO[C@H]1[C@@H](O)[C@@H](C)O[C@H](O[C@H]2[C@H](Oc3cccc4c(O)c5c(=O)oc6ccc(C)c7c(=O)oc(c34)c5c67)O[C@H](C)[C@H](O)[C@@H]2O)[C@@H]1O here?
A: Its Potency is “inactive”.

Q: With O=C1NC(=O)N(c2ccccc2)C(=O)/C1=C/c1ccc([N+](=O)[O-])s1 as the compound, how does the Potency read?
A: Its Potency is 56.2 µM (active).

Q: CCc1cccc2c(C#N)cn(CC(=O)N3CCOCC3)c12 was tested. Which Potency did it give?
A: The Potency was “inactive”.

Q: Which Potency does the source give for CNC(=O)O/N=C(\N)Cc1csc2ccc(Cl)cc12 here?
A: Its Potency is “inactive”.

Q: How did the Potency turn out when c1cncc(CNC2=NCCC2)c1 was run?
A: The Potency was “inactive”.

Q: Which Potency does the source give for S=P(c1ccccc1)(c1ccccc1)c1c(-c2ccccc2)[nH]c2ccccc12 here?
A: The Potency was “inactive”.

Q: Which Potency does the source give for O=P1(Oc2ccccc2)CC(O)C(O)C(COCc2ccccc2)O1 (stereo not given) here?
A: Its Potency is “inactive”.

Q: How did the Potency turn out when CCCCCCCCCCCCn1ccc(=N)cc1 was run?
A: The Potency was “inactive”.

Q: For COc1cccc(N2C(=O)NC(=O)/C(=C\c3ccc([N+](=O)[O-])s3)C2=O)c1, which Potency is on record?
A: The Potency was 35.5 µM (active).

Q: With CC(=O)c1c(O)n(C2CCCCCC2)c(=O)[nH]c1=O as the compound, how does the Potency read?
A: The Potency was “inactive”.

Q: How did the Potency turn out when Nc1ccc(C(=O)N/N=C2/CN3CCC2CC3)cc1 was run?
A: The Potency was 89.1 µM (active).

Q: Which Potency does the source give for CCOC(=O)C1(c2ccccc2)CCN(CC(O)c2ccc(NC(C)=O)cc2)CC1 (stereo not given) here?
A: Its Potency is “inactive”.

Q: Cc1ccc(N(C)C(=O)Oc2cccc3ccc(C)nc23)cc1 was tested. Which Potency did it give?
A: The Potency was “inactive”.

Q: How did the Potency turn out when O=C(O)COc1ccccc1/C=C1\C(=O)NC(=O)N(CCC2=CCCCC2)C1=O was run?
A: The Potency was “inactive”.

Q: For COCc1cc(OC(=O)N(C)C)nc(-c2ccc(C)c(Cl)c2)n1, which Potency is on record?
A: Its Potency is “inactive”.

Q: How did the Potency turn out when COC(=O)C1=C(c2cccc(OCc3ccccc3)c2)C[C@@H]2CC[C@H]1N2C(=O)NCc1ccc(Br)cc1 was run?
A: Its Potency is “inactive”.

Q: Which Potency does the source give for OC(CNC1CCCCC1)c1ccccc1 (stereo not given) here?
A: The Potency was “inactive”.

Q: CCC(=O)CC(c1ccc([N+](=O)[O-])cc1)c1c(O)c2ccccc2oc1=O (stereo not given) was tested. Which Potency did it give?
A: The Potency was “inactive”.

Q: How did the Potency turn out when CC1CNCCN1c1ccc(Cl)cc1 (stereo not given) was run?
A: The Potency was “inactive”.

Q: With COC1=C[C@@H]2[C@@H]3Cc4ccc(OC)c(O)c4[C@]2(CCN3C)CC1=O as the compound, how does the Potency read?
A: Its Potency is “inactive”.

Q: COC(=O)C1=C(c2ccccc2)C[C@@H]2CC[C@H]1N2C(=O)N1CCCCC1 was tested. Which Potency did it give?
A: The Potency was “inactive”.

Q: With COc1ccc(CNCCc2c[nH]c3ccccc23)cc1OC as the compound, how does the Potency read?
A: The Potency was 79.4 µM (active).

Q: How did the Potency turn out when O=C(N/N=C/c1c(O)n(C2CC2)c(=S)[nH]c1=O)c1ccccc1Cl was run?
A: Its Potency is 89.1 µM (active).

Q: O=C(C1CC(=O)N(C2CCCC2)C1)N1CCC2(CC1)OCCO2 (stereo not given) was tested. Which Potency did it give?
A: Its Potency is “inactive”.

Q: Cc1cccc(Cn2cccc(C(=O)Nc3ccc4c(c3)OCCO4)c2=O)c1 was tested. Which Potency did it give?
A: The Potency was “inactive”.

Q: How did the Potency turn out when CCOc1cc(N2CCOCC2)c(OCC)cc1NC(=O)C1=NN(c2cccc(C)c2)C(=O)CC1 was run?
A: Its Potency is 50.1 µM (active).

Q: How did the Potency turn out when CC1CCCN1CCC(C(N)=O)(c1ccccc1)c1ccccc1 (stereo not given) was run?
A: Its Potency is “inactive”.
